Our source for the growth values is PubChem BioAssay (NCI).

Structures are written as SMILES. “And” between values parts separate entries of the source, which are not always exact repeats. Identical values can stand only once. Compounds without any hit were thinned out: in the full panel of roughly 83,000, 20% have a hit.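 96-well plates, one dose, 48 hours. Percent growth reported; active if below 10.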 A number with no mark means an inactive call. The source made the active and inactive calls.

This assay relates to MDA-MB-468 breast. In words: NCI-60 one-dose screen, 48 h (100 = growth as untreated, 0 = no growth, -100 = all killed). The settings on record: 10 µM unless noted.
In the case of `COC(=O)[C@]12CC[C@@H](C)[C@H](C)[C@@H]1C1=CC[C@@H]3[C@@]4(C)C[C@@H](OC(C)=O)[C@H](O)[C@@](C)(COC(C)=O)[C@@H]4[C@H](O)C[C@@]3(C)[C@]1(C)CC2`, the growth is -90.2% (active). For `O=C(NCCCl)c1cc(Cl)cc(Cl)c1` the value was 108%; for `Cn1c2c(cc(S(=O)(=O)c3ccccc3)c1=O)CCc1c-2cnn1-c1cccc(Cl)c1`, 67%. For `Cc1[nH]c(C(=O)Nc2nc3ccc(NC(=O)CCN)cc3s2)c(Cl)c1Cl`, the growth was 69.4%. The value for `O=C(NCCN1CCOCC1)OCc1nc2nc(Cl)nc(N3CCOCC3)c2[nH]1` was 10.1%; that for `CCOC(=O)c1cc(C(=O)c2cc(OC)c(OC)c(OC)c2)n2c1ccc1ccccc12` was 1.54% (active). For `N#Cc1c(-c2ccccc2)nc2c(c(-c3ccccc3)nn2-c2ccccc2)c1-c1ccc(O)cc1` the value was 38.3%; for `Nc1ccn(C2OC(CO)C(O)C2O)c(=O)n1` (stereo unspecified), 76% and 106% and 118%.

Turning to `O=C(O)CNC(=O)CN1C(=O)c2ccccc2C1=O`, the growth was 106%. For `c1ccc(COc2ccc(Nc3ncnc4c3cnn4-c3ccccc3)cc2)cc1` the value was 93.1%; for `Clc1ccc(N2CCN(CCCN3CCN(c4cccc(Cl)c4)CC3)CC2)cc1`, 23.5%; for `CCCCCCCCn1ccc2cc(NC(=O)Cn3cc(CN4CCCCCC4)nn3)ccc21`, -67.2% (active). For `CS(=O)(=O)c1ccc(-n2cc(/C=N/O)c(-c3ccccc3)n2)cc1` the value was 35%; for `c1coc(CNc2c3ccccc3nc3ccccc23)c1`, 29.4%. For `C/C(=C(\c1ccc(O)cc1)c1ccc(OCCN2CCCCCC2)cc1)c1ccc(Cl)cc1`, the growth was -88% (active). For `COc1cccc(-c2nn(-c3ccccc3)cc2-c2ccnc(N3CCN(C(=O)c4ccccc4)CC3)c2)c1` the value was 82.3%; for `COc1cccc(C2C(C#N)=C(N)Oc3cc(N)ccc32)c1` (stereo unspecified), -22.2% (active); for `CC(C)(C)c1cc(-c2nc3ccc(N4CCN(CCO)CC4)cc3[nH]2)cc(C(C)(C)C)c1O`, 52.7%. Take `O=C(/C=C/c1cccs1)Nc1ncc(Cc2ccccc2F)s1`: the growth is -13.8% (active). With `CCOC(=O)c1cc(/C(=N\O)c2cc(OC)c(OC)c(OC)c2)n2c(C)cccc12`, the growth is 21.8%. Turning to `O=C(NC(CSSCC(NC(=O)c1ccccc1)C(=O)O)C(=O)O)c1ccccc1` (stereo unspecified), the growth is 111%.

Take `Cc1cc(-c2ccc(N=Nc3c(S(=O)(=O)O)cc4cc(S(=O)(=O)O)cc(O)c4c3O)c(C)c2)ccc1N=Nc1c(S(=O)(=O)O)cc2cc(S(=O)(=O)O)cc(O)c2c1O`: the growth is 109%. For `C=CCN=C(N)SCCCCCCSC(N)=NCC=C` the value was 84.7%; for `Cn1c(N)c(N=O)c(=O)[nH]c1=O`, 115%.

On to `COc1ccc(Cn2cc(C#N)c(N)c2C(C)=O)cc1`, for which the growth was 102%. The value for `CC1(C)CC[C@]2(c3nnc(-c4ccncc4)o3)CC[C@H]3C(=CC[C@H]4[C@@]3(C)CC[C@H]3C(C)(C)C(=O)CC[C@]43C)[C@@H]2C1` was 62.2%; that for `COc1ccc(Oc2nc(Nc3ccc(N4CCOCC4)cc3)ncc2NC(=O)c2cc(OC)cc(OC)c2)cc1` was 86.6%.

For the compound `COc1cc(C2=N/C(=C\c3cc4ccccc4nc3Oc3ccccc3)C(=O)N2C(=N)N)cc(OC)c1OC`, the growth is 67.9%. As for `O=NC1CC=CCC1c1ccccc1` (stereo unspecified), the growth was 104%.

For `CCC(=C(c1ccc(OCCN2CCCC2)cc1)c1ccc(OCCN2CCCC2)cc1)c1ccc(Cl)cc1`, the growth is -53.5% (active). The value for `C[C@]12CC[C@@H]3c4ccc(O)c([N+](=O)[O-])c4CC[C@H]3[C@@H]1CC[C@@H]2NS(=O)(=O)c1ccc(C(F)(F)F)cc1` was 25.2%. Regarding `O=C(CC(CC(=O)c1ccccc1)c1ccccn1)c1ccccc1`, the growth was 102%. For `CCOC(=O)Sc1ncnc2nc[nH]c12` the value was 75.3%. The value for `CN1CCN(CCCNc2nccc(-c3c(-c4ccc(F)c(O)c4)nc4sccn34)n2)S1(=O)=O` was 92.9%; that for `C[C@]12CC[C@@H]3c4ccc(OS(=O)(=O)O)cc4CC[C@H]3[C@@H]1CC[C@@H]2NS(=O)(=O)c1ccc(-c2ccccc2)cc1` was 76.8%; that for `Clc1ccc(N/N=c2/oc3ccccc3cc2-c2cc3ccccc3[nH]2)cc1` was 59.8%.
